From PubChem
This is a sample that favours compounds with a hit; in the whole collection about 6% have one here.
D1 antag – Antagonist of Human D 1 Dopamine Receptor: qHTS | D(1A) dopamine receptor (Homo sapiens), P21728 | HEK293 TREx D1 cells, calcium flux, dopamine EC80; stronger effect = lower value | activity change, negative = inhibition, % at 10 µM | 360,000 tested, 3.2% active | AID 504652, 2011; in the data active = activity change below about -30%
Target sequence (P21728 whole entry, looked up): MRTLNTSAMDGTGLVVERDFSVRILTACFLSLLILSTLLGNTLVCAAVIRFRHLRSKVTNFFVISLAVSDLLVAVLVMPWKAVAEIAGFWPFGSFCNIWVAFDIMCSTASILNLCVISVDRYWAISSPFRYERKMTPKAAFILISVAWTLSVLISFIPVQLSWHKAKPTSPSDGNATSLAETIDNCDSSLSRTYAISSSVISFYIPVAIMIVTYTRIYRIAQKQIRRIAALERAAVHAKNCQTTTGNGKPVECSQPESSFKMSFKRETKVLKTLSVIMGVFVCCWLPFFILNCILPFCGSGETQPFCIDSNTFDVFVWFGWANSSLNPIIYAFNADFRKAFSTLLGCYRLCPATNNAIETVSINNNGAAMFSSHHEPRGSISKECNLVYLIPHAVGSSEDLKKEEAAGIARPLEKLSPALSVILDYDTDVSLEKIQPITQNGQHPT
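Tetracycline-induced HEK293 Trex D1 cells, force-coupled to calcium, dye-loaded; compounds added and read 180 s, then EC80 dopamine added and calcium flux tracked kinetically another 180 s.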
D1 agonist – Allosteric Agonists of the Human D1 Dopamine Receptor: qHTS; AID 504660, 2011; 360,000 tested, 1% active; HEK293 T-REx D1 cells, calcium flux, agonist mode; activation, % at 2 µM; in the data active = activation above about 30%
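Agonism was scored from calcium flux recorded over 180 s (1 read/s) after pintool compound addition, following a 10-cycle baseline. Cells were inducible force-coupled HEK293 TREx D1, plated overnight at 30 C and loaded with no-wash calcium dye.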
D3 ag – qHTS of D3 Dopamine Receptor Agonist: qHTS; AID 652048, 2013; D3R DiscoveRx beta-arrestin cells, luminescence, 90 min; 410,000 tested, 0.58% active; max activation, %; D(3) dopamine receptor (Homo sapiens), P35462; in the data active = max activation above about 30%
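Cells at 1500/well, incubated overnight, then treated with pinned compounds (dopamine as control) for 90 min at 37 degrees C. DiscoveRx reagent added for 30 - 60 minutes at room temperature; luminescence read.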
D1 PAM – Potentiators of Human D1 Dopamine Receptor: qHTS. D(1A) dopamine receptor (Homo sapiens), P21728. HEK293 TREx D1 cells, calcium flux, dopamine EC20 potentiation. potentiation, % at 10 µM. 360,000 tested, 0.036% active. AID 504651, 2011; in the data active = potentiation above about 30%
DRD3 antagonist – qHTS of D3 Dopamine Receptor Antagonist: qHTS | D(3) dopamine receptor (Homo sapiens), P35462 | D3R cells, DiscoveRx beta-arrestin luminescence, antagonist mode; stronger effect = lower value | max response, negative = inhibition, % | 360,000 tested, 2.5% active; in the data active = max response below about -50%; inconclusive = no clear call, values can overlap the other calls
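Cells expressing the human receptor were seeded at 1500 cells/well, incubated overnight at 37 degrees C in 5% CO2, then exposed to library compounds with dopamine controls for 90 minutes at 37 degrees C before luminescent detection.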
Hits are given with their value; n = inactive; u = inconclusive; x = no result given.

SMILES	D1 antag	D1 agonist	D3 ag	D1 PAM	DRD3 antagonist
O=C1N[C@@H](Cc2ccccc2)COC(=O)[C@H](Cc2ccc(F)cc2)C/C=C\C[C@@H]1CC(=O)N(CCO)Cc1ccccc1	x	x	n	x	-65
Brc1ccccc1OCCN1CCCC1	x	x	n	x	-62
CN(/N=C/c1ccc(Br)o1)C1=NS(=O)(=O)c2ccccc21	n	n	n	n	n
COc1cccc2c1cc1c(=O)n(CC(=O)NCc3ccc(N(C)C)cc3)nc(C)n12	n	n	n	n	x
CCOC(=O)c1c(C)[nH]c(C(=O)OCc2ccccc2F)c1C	n	31	n	n	n
COc1ccc(NC(=O)C2Cc3c(-c4cccc(C(N)=O)c4)ccnc3O2)cc1OC (centres undefined)	x	x	39	x	n
CCOC(=O)c1cnc2ccc(C(=O)OC)cc2c1Nc1ccc2c(c1)OCCO2	n	n	n	n	n
CCOC(=O)C1CCN(C(=O)CC(C)c2ccccc2)CC1 (centres undefined)	n	n	n	n	n
Cc1ccc(-c2csc3ncnc(Sc4nnnn4C)c23)cc1	n	n	x	n	x
CCCCNc1cc(NC(C)=O)cc2cc(OC)c(OC)cc12	n	n	53	n	-75
O=c1oc2ccccc2nc1/C=C(O)/C=C\c1ccccc1	n	n	n	n	-55
CC(C)Cn1c2c(c(=O)[nH]c1=O)C(C(F)(F)F)(C(F)(F)F)N=C(CCC1CCCCC1)N2	n	31	n	n	n
Cc1ccn2c(Nc3c(C)cccc3C)c(-c3ccc(Cl)s3)nc2c1	n	33.7	n	n	x
Cc1ccc(C2C3CN(C(C)C)CC=C3C(C#N)=C(N)C2(C#N)C#N)cc1 (centres undefined)	n	n	n	n	-86
CC1CN(C(=O)N2CCC(C(=O)NC3CCCCCC3)CC2)c2cc(Cl)ccc2O1 (centres undefined)	n	n	n	n	x
Cc1nc2ccc(NC(=O)c3cc([N+](=O)[O-])cc([N+](=O)[O-])c3Cl)cc2s1	-55	n	n	n	-68
COc1ccc(NC(=O)COC(=O)c2ncc(Cl)c(Cl)c2Cl)c(OC)c1	-41	n	n	n	n
COc1ccc(C(CNC(=O)C(C)Oc2ccc(Br)cc2)N2CCCCC2)cc1 (centres undefined)	n	n	n	x	-92
COc1cc(/C=C(\C#N)C(=O)Nc2ccc3c(c2)OCCO3)ccc1O	n	41	n	n	n
O=C(COc1cccc2ccccc12)NNC(=O)Nc1ccccc1	n	n	n	n	u
Cc1ccc(C)c(CN2CCCN(CC(=O)Nc3ccc(C)c(C)c3)S2(=O)=O)c1	n	n	n	n	x
COc1cccc(CN2CCN(c3ncccn3)CC2)c1	n	n	35	n	-59
O=C(Nc1ccc(Br)cc1)C1CCN(S(=O)(=O)c2cccc3nsnc23)CC1	-33	n	n	n	x
Cc1ccc2oc(-c3ccccc3)c(C(=O)O)c(=O)c2c1	n	n	n	n	-52.5
Cc1ccc2c(c1)-c1onc(C(=O)N3CCN(c4ccc(Cl)cc4)CC3)c1CO2	n	n	n	n	x
SMILES	D1 antag	D1 agonist	D3 ag	D1 PAM	DRD3 antagonist
O=C(CN1CCCCCC1)Nc1ccc(Br)cc1	n	n	n	n	-114
Cc1ccccc1C(=O)Nc1cccc(C(=O)OCc2cc(=O)n3c(C)csc3n2)c1	n	n	n	n	x
CCn1cc(C(=O)N2CCN(c3cccc(C)c3C)CC2)c2cc(OC)c(OC)cc2c1=O	n	n	n	n	x
Cc1ccc(NCCC(=O)c2ccc(Cl)cc2)cc1C	n	n	n	n	n
CN(C)S(=O)(=O)c1cccc(NC(=S)N/N=C/c2cc(Br)ccc2O)c1	n	47.2	n	n	u
COc1ccc(S(=O)(=O)Nc2ccc(-c3cn4c(C)csc4n3)cc2)cc1	-72	n	n	n	x
Cc1cccc(OCC(=O)Nc2ccc(Cl)c(-c3nc4ncccc4o3)c2)c1C	n	n	n	n	x
CCOc1ccccc1NC(=O)CN1C(=O)COc2ccc(S(=O)(=O)N3CCCCCC3)cc21	n	n	n	n	x
CCCCNC(=O)O[C@@H]1C[C@H]2CCCC(=O)N3CC[C@@H](C1)[C@@H]23	n	n	33	n	n
O=C(Nc1ccc2[nH]ncc2c1)C1CCC1	n	n	n	n	n
COc1ccc(CNC(=O)CCc2c(C)c3ccc(OC)c(C)c3oc2=O)cc1OC	n	n	n	n	x
COC(=O)C(NC(=O)c1ccc(F)cc1)(Nc1ncc(S(=O)(=O)c2ccc([N+](=O)[O-])cc2)s1)C(F)(F)F (centres undefined)	n	n	n	n	n
CCc1ccc(CNc2ncc(-c3cccc(OC)c3)n2C)cc1	n	n	n	n	x
CCCCn1c(N)c(N(CC)C(=O)c2cccc(OC)c2)c(=O)[nH]c1=O	-31.5	n	n	n	n
Cc1c(Cl)cccc1NC(=O)CSc1nc2ncccc2o1	n	n	n	n	x
COc1ccc(-c2ccc(OC)cc2)cc1	n	n	n	n	u
COc1cc(C#CC#CCN2CCCCC2)ccc1O	n	n	n	n	-116
O=C(NC1CC(=O)N(c2cccc(F)c2)C1)c1ccc(S(=O)(=O)N2CCCC2)cc1 (centres undefined)	x	n	n	n	x
COc1ccc(-c2cc(C(C)=O)c(C)n2CCC(=O)Nc2cc(Cl)ccc2C)cc1	n	n	n	n	x
O=C(Cn1cc(COc2ccc(Cl)c(Cl)c2)nn1)NS(=O)(=O)c1ccccc1C(F)(F)F	x	x	n	x	-67.1
O=C(/C=C/c1ccc(Cl)cc1)Nc1ccc(CN2CCOCC2)cc1	n	n	n	n	n
CC(=O)O[C@@H]1C(=O)O[C@@H]2[C@H]1OC(=O)[C@@H]2OC(C)=O	x	x	n	x	x
COCCCNC(=O)c1cc(-c2cccnc2)nc2ccc(S(=O)(=O)N3CCC(C)CC3)cc12	n	n	n	n	x
Cc1ccccc1Cn1nc(C)c(NC(=O)c2noc3c2CC(C(C)(C)C)CC3)c1C (centres undefined)	n	n	33.7	n	n
COC(=O)N1C(=O)[C@@](c2ccccc2)(C2CCCCC2)N1C(=O)OC	n	n	n	n	-54
COc1cccc(-c2ccc3c(N)c(C(=O)NCc4ccc(Cl)cc4)sc3n2)c1	n	n	n	n	x
